According to PubChem BioAssay (Tox21):
Values joined by “and” are separate entries in the source; they are usually repeats but may differ in a detail not shown here. Equal entries are not always repeated. Results filed as inconclusive are left out. Active and inactive are the calls of the source. Unless noted, calls come from the whole dose curve; as a rule, active = well fitted curve in the direction sought with a large enough effect in the repeat runs; inconclusive = weak or mixed curves; inactive = no such curve, though single readings can be large; an effect the other way counts as inactive or inconclusive.

Assays:
[1] = qHTS assay to identify small molecule antagonists of the glucocorticoid receptor (GR) signaling pathway - cell viability counter screen (AID 720693); note: nearly all actives have a fitted effect of over 55% in size
[2] = qHTS assay for identifying genotoxic compounds that show differential cytotoxicity against isogenic chicken DT40 cell lines with known DNA damage response pathways - wild type cell line (AID 743012); note: nearly all actives have a fitted effect of over 60% in size; note: potency is the fitted concentration of half-maximal effect
Procedure, shortened: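 Endpoint: CellTiter-Glo luminescence, 30 min RT. Cells: wild type DT40, 300/well. Exposure: compounds in DMSO, 40 h, 37 C/5% CO2, after ~0.5 h pre-incubation.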

[3] = qHTS assay for identifying genotoxic compounds that show differential cytotoxicity against isogenic chicken DT40 cell lines with known DNA damage response pathways - Rev3 mutant cell line (AID 743014); note: nearly all actives have a fitted effect of over 55% in size; note: potency is the fitted concentration of half-maximal effect
[4] = qHTS assay for identifying genotoxic compounds that show differential cytotoxicity against isogenic chicken DT40 cell lines with known DNA damage response pathways - Rad54/Ku70 mutant cell line (AID 743015); note: nearly all actives have a fitted effect of over 60% in size; note: potency is the fitted concentration of half-maximal effect
[5] = qHTS assay to identify small molecule antagonists of the androgen receptor (AR) signaling pathway - cell viability counter screen (AID 743033; note: nearly all actives have a fitted effect of over 45% in size)
[6] = qHTS assay to identify small molecule antagonists of the androgen receptor (AR) signaling pathway using the MDA cell line - cell viability counter screen (AID 743041; note: nearly all actives have a fitted effect of over 45% in size)
Procedure, shortened: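 qHTS viability read-out; MDA-kb2 AR-luc; R1881-stimulated; 16 h exposure at 37C, 0% CO2; CellTiter-Fluor, 30 min; fluorescence intensity.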

[7] = qHTS assay to identify small molecule antagonists of the thyroid receptor (TR) signaling pathway (AID 743065); note: series mostly up to about 70 µM; nearly all actives have a fitted effect of over 55% in size
Procedure, shortened: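 GH3.TRE-Luc rat pituitary cells carrying two TR response elements driving luciferase were plated for 4 h, given compound plus 1 nM T3 (final), and incubated 23.5 h at 37 C. ONE-Glo luminescence measured reporter inhibition; CellTiter-Fluor fluorescence tracked cytotoxicity.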

[8] = tested on: thyroid hormone receptor (rat, GH3 cells); assay: qHTS assay to identify small molecule agonists of the thyroid receptor (TR) signaling pathway (AID 743066; calls by dose curve)
[9] = target: Estrogen receptor (Homo sapiens) (UniProt P03372); assay: qHTS assay to identify small molecule antagonists of the estrogen receptor alpha (ER-alpha) signaling pathway (AID 743069; active = well fitted curve in the direction sought with a large enough effect in the signal ratio in the repeat runs, not every such curve was filed as active; the % refers to the signal ratio)
Procedure, shortened: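 Screening used a UAS-driven beta-lactamase reporter integrated into HEK293 cells expressing ER-alpha, stimulated with 17beta-estradiol alongside test compounds over 18 hr at 37C; signal came from LiveBLAzer B/G FRET fluorescence.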

[10] = qHTS assay to identify small molecule antagonists of the estrogen receptor alpha (ER-alpha) signaling pathway - cell viability counter screen (AID 743074; calls by dose curve; note: nearly all actives have a fitted effect of over 45% in size; note: potency is the fitted concentration of half-maximal effect)
[11] = target: Estrogen receptor (Homo sapiens) (UniProt P03372); assay: qHTS assay to identify small molecule agonists of the estrogen receptor alpha (ER-alpha) signaling pathway (AID 743075; calls by dose curve)
[12] = target: Estrogen receptor (Homo sapiens) (UniProt P03372); assay: qHTS assay to identify small molecule agonists of the estrogen receptor alpha (ER-alpha) signaling pathway using the BG1 cell line (AID 743079); note: nearly all actives have a fitted effect of over 20% in size
[13] = qHTS assay to identify small molecule antagonists of the estrogen receptor alpha (ER-alpha) signaling pathway using the BG1 cell line (AID 743080; calls by dose curve;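 note: BG1 cells stimulated with 17beta-estradiol alongside compound; nearly all actives have a fitted effect of over 25% in size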; note: potency is the fitted concentration of half-maximal effect)
Procedure, shortened: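 Quantitative HTS on the Tox21 10K library: BG1 cells with endogenous ER-alpha and ERE-luciferase reporter, 17beta-estradiol stimulation, 21.5 h compound exposure, luminescence endpoint with parallel fluorescence cytotoxicity counter-read.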

[14] = qHTS assay to identify small molecule antagonists of the estrogen receptor alpha (ER-alpha) signaling pathway using the BG1 cell line - cell viability counter screen (AID 743081);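 note: compound given together with 17beta-estradiol as the ER stimulus; series mostly up to about 70 µM; nearly all actives have a fitted effect of over 45% in size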
Aromatase (Homo sapiens) = Aromatase (Homo sapiens) (UniProt P11511); assay: qHTS assay to identify aromatase inhibitors (AID 743083); note: series mostly up to about 70 µM; nearly all actives have a fitted effect of over 55% in size
[15] = qHTS assay to identify small molecule antagonists of the thyroid receptor (TR) signaling pathway - cell viability counter screen (AID 743064); note: nearly all actives have a fitted effect of over 50% in size
Procedure, shortened: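 Viability of T3-stimulated (1 nM final) GH3.TRE-Luc cells is measured by CellTiter-Fluor fluorescence after 23.5 h compound exposure at 37 °C plus 30 min reagent incubation.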

[16] = target: Androgen receptor (Homo sapiens) (UniProt P10275); assay: qHTS assay to identify small molecule antagonists of the androgen receptor (AR) signaling pathway (AID 743035; active = well fitted inhibition curve with a large enough effect in the signal ratio in the repeat runs, not every such curve was filed as active; the % refers to the signal ratio)
Procedure, shortened: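 R1881 agonist challenge of a HEK293 UAS-beta-lactamase AR reporter line in the presence of compound (16 h, 37C); signal taken as FRET fluorescence after 2 h with LiveBLAzer B/G substrate at room temperature.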

[17] = target: Androgen receptor (Homo sapiens) (UniProt P10275); assay: qHTS assay to identify small molecule agonists of the androgen receptor (AR) signaling pathway (AID 743036; active = well fitted activation curve with a large enough effect in the signal ratio in the repeat runs, with a control signal flat, not every such curve was filed as active; the % refers to the signal ratio)
Procedure, shortened: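 Screening used 2,000 AR-bla HEK293 cells per well, treated 16 h at 37C with test compounds in DMSO alongside positive and DMSO-only controls; beta-lactamase activity was then read by LiveBLAzer B/G FRET fluorescence after 2 h at room temperature.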

[18] = target: Androgen receptor (Homo sapiens) (UniProt P10275); assay: qHTS assay to identify small molecule agonists of the androgen receptor (AR) signaling pathway using the MDA cell line (AID 743040; note: nearly all actives have a fitted effect of over 20% in size)
Procedure, shortened: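 Agonist activity is measured as luciferase luminescence in human MDA-kb2 cells whose MMTV reporter responds to both AR and GR. Compounds in DMSO incubate 16 h at 37C, 0% CO2, and ONE-Glo is read after 30 min.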

[19] = target: Androgen receptor (Homo sapiens) (UniProt P10275); assay: qHTS assay to identify small molecule antagonists of the androgen receptor (AR) signaling pathway using the MDA cell line (AID 743042; note: nearly all actives have a fitted effect of over 55% in size)
Procedure, shortened: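 MDA-kb2 cells (human breast carcinoma, stably carrying an MMTV-luciferase reporter responsive to AR and GR) were plated at 3,000 cells/well and preincubated 5 hr at 37C, then given compound plus R1881 agonist for 16 h. ONE-Glo luminescence was read.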
% is set by controls: 0 for no effect and ±100 for the full control effect.

Chain of Estrogen receptor (Homo sapiens) (P03372 whole entry, looked up): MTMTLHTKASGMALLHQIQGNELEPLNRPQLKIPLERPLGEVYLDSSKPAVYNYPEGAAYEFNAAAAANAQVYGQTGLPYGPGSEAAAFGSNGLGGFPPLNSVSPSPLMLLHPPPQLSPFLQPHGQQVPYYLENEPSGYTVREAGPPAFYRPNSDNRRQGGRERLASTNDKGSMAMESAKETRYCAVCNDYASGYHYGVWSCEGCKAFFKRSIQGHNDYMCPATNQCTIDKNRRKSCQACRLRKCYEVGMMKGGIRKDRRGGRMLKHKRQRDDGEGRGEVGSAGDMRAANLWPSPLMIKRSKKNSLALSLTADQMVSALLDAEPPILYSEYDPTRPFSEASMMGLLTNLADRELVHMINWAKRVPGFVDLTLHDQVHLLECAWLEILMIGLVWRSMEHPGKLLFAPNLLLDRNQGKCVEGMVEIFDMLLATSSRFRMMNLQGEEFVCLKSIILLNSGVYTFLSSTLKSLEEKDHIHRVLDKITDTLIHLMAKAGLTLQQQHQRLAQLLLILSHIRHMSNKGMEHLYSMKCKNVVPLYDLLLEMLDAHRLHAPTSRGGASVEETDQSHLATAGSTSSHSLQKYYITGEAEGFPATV
Chain of Androgen receptor (Homo sapiens) (P10275 whole entry, looked up): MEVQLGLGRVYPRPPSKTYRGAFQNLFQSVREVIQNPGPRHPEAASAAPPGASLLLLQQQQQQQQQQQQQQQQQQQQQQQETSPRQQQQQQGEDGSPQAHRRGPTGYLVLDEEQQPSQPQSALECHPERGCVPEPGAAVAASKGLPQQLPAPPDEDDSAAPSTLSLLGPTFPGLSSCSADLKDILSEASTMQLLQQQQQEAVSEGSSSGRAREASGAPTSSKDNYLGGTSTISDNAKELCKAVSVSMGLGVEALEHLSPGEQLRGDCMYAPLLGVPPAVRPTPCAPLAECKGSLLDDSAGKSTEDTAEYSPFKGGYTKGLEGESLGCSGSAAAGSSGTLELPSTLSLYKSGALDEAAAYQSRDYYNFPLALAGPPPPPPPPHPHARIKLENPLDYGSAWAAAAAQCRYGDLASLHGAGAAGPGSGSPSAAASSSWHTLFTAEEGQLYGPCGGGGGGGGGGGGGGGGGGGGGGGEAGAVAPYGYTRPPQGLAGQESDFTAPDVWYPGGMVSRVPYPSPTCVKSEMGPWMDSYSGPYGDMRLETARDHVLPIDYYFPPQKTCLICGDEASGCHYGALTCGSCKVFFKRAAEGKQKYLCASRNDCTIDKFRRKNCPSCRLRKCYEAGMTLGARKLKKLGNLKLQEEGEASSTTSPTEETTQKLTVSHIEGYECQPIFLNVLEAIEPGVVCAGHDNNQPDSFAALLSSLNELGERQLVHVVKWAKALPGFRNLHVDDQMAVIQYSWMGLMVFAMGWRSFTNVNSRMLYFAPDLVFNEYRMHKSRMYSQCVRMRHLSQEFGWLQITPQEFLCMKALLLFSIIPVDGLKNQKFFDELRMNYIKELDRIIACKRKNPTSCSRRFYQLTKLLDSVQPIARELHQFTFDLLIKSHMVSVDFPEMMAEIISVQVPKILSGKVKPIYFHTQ
Chain of Aromatase (Homo sapiens) (P11511 whole entry, looked up): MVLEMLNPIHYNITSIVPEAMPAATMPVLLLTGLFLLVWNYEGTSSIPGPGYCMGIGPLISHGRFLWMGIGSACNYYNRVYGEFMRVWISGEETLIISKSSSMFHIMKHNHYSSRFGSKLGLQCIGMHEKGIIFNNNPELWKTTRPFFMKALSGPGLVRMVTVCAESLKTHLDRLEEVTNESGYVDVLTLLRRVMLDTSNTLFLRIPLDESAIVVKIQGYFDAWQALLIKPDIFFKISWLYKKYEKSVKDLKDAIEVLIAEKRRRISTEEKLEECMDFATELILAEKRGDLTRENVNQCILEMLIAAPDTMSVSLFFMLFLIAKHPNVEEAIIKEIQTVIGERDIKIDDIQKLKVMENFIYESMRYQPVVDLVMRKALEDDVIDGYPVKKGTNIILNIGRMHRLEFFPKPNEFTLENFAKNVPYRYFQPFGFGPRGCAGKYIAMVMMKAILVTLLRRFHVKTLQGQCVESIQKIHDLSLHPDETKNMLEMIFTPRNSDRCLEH

Cc1cc(C)c(N)c(Cl)c1
inactive: outcome [1] | Potency [2] | Potency [3] | Potency [4] | outcome [5] | outcome [6] | Potency [7] | Potency [8] | outcome [9] | Potency [10] | Potency [11] | Potency [12] | Potency [13] | outcome [14] | Potency (Aromatase (Homo sapiens))

CCCC[O][Al]([O]CCCC)[O]CCCC
inactive: outcome [1] | Potency [2] | Potency [3] | Potency [4] | outcome [5] | outcome [6] | Potency [15] | Potency [10] | outcome [14] | Potency (Aromatase (Homo sapiens))

N#Cc1ccccc1C#N
inactive: outcome [1] | Potency [2] | Potency [3] | outcome [5] | outcome [16] | outcome [17] | outcome [18] | outcome [6] | outcome [19] | Potency [15] | Potency [7] | Potency [8] | Potency [10] | Potency [11] | Potency [12] | Potency [13] | outcome [14] | Potency (Aromatase (Homo sapiens))

C[C@]12C=CC(=O)C=C1[C@@H](F)C[C@@H]1[C@@H]2[C@@H](O)C[C@@]2(C)[C@H]1CC[C@]2(O)C(=O)CO
active: Potency [2] 18.8 µM | Potency [3] 18.8 µM | Potency [4] 23.7 µM and 26.6 µM
inactive: outcome [1] | outcome [5] | outcome [6] | Potency [15] | Potency [10] | Potency [11] | outcome [14] | Potency (Aromatase (Homo sapiens))

Cc1ccc(OC(=O)CC(C)C)cc1
inactive: outcome [1] | Potency [2] | Potency [3] | outcome [5] | outcome [6] | Potency [15] | Potency [7] | Potency [8] | outcome [9] | Potency [10] | Potency [11] | Potency [12] | Potency [13] | outcome [14] | Potency (Aromatase (Homo sapiens))

CC(=O)SC[C@@H](C)C(=O)N1CCC[C@H]1C(=O)N[C@@H](Cc1ccccc1)C(=O)O
inactive: outcome [1] | Potency [2] | Potency [3] | Potency [4] | outcome [5] | outcome [6] | Potency [15] | outcome [9] | Potency [10] | Potency [11] | Potency [12] | outcome [14] | Potency (Aromatase (Homo sapiens))

O=C1CC2(CCCC2)CC(=O)N1CCNCC1COc2ccccc2O1 (stereo not given)
active: Potency [2] 21.1 µM | Potency [3] 26.6 µM | Potency [4] 26.6 µM | Potency [10] 21.3 µM
inactive: outcome [1] | Potency [15] | Potency [8] | outcome [14] | Potency (Aromatase (Homo sapiens))

NCC1CCC(C(=O)Oc2ccc(CCC(=O)O)cc2)CC1 (stereo not given)
active: Potency [13] 26.6 µM
inactive: outcome [1] | Potency [2] | Potency [3] | Potency [4] | outcome [5] | outcome [6] | Potency [7] | Potency [8] | outcome [9] | Potency [10] | Potency [11] | outcome [14]

c1cc2ccc3ccc4ccc5cccc6c(c1)c2c3c4c56
inactive: viability change, negative = cytotoxic [1] -5.31% [at 3.15 µM] | activity change, negative = cytotoxicity [2] -1.12% [at 3.82 µM] | activity, negative = cytotoxicity [3] 5.02% [at 3.82 µM] | activity change, negative = cytotoxicity [4] 5.01% [at 3.83 µM] | activity change, negative = cytotoxicity [5] 1.8% [at 3.15 µM] | viability change, negative = cytotoxic [6] 14.1% [at 3.79 µM] | activity, negative = inhibition [7] 1.62% [at 3.79 µM] | activation [8] 1% [at 3.63 µM] | activity, negative = cytotoxicity [10] 7.3% [at 3.02 µM] | activity change, negative = cytotoxicity [14] 17.4% [at 3.79 µM] | activity, negative = inhibition (Aromatase (Homo sapiens)) -7.29% [at 3.79 µM]

CC(C)(C)C(=O)CC(=O)C(C)(C)C
inactive: outcome [1] | Potency [2] | Potency [3] | Potency [4] | outcome [5] | outcome [6] | Potency [7] | Potency [8] | outcome [9] | Potency [10] | Potency [11] | Potency [12] | Potency [13] | outcome [14] | Potency (Aromatase (Homo sapiens))
